# Results from the supplement of paper PMC7380943.
# Where a name gives a salt, the structure may show the parent alone. ± gives the standard deviation of the averaged measurements.
# Key:
# [1] = test system: CLZ3 (HCA2 human fibroblast dual HR-NHEJ reporter); test: NHEJ repair efficiency (GFP+ cells) relative to control (log10 fold); higher = more non-homologous end joining; conditions: 5 µM; doxycycline 0.5 ug/mL
# [2] = test system: CLZ3 (HCA2 human fibroblast dual HR-NHEJ reporter); test: HR repair efficiency (tdTomato+ cells) relative to control (log10 fold); higher = more homologous recombination; conditions: 5 µM; doxycycline 0.5 ug/mL
# 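Throughout, for HR repair efficiency (tdTomato+ cells) relative to control: compound given one day before doxycycline, which switches on I-SceI endonuclease expression to create double-strand breaks within the integrated reporter.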
# 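Throughout, for NHEJ repair efficiency (GFP+ cells) relative to control: compound given one day ahead of doxycycline, which switches on I-SceI endonuclease to cut the chromosomally integrated reporter and create DSBs.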
smiles,measurement,setting,value
CN[C@@H](C)[C@H](O)c1ccccc1 [Ephedrine hydrochloride],NHEJ repair efficiency (log10),[1],0.0488
same,HR repair efficiency (log10),[2],-0.0579
C[C@@H]1CCC=C2C(=O)C[C@H]3OOC(C)(C)[C@H]3[C@]21C [Nardosinone],NHEJ repair efficiency (log10),[1],-0.0297
same,HR repair efficiency (log10),[2],-0.0118
N#C/C=C1/C=C[C@@H](O)[C@H](O)[C@H]1O[C@@H]1O[C@H](CO)[C@@H](O)[C@H](O)[C@H]1O [Lithospermoside],NHEJ repair efficiency (log10),[1],0.0837
same,HR repair efficiency (log10),[2],0.0424
CCCC[N+]1(C)[C@@H]2C[C@@H](OC(=O)[C@H](CO)c3ccccc3)C[C@H]1[C@@H]1O[C@@H]12 (stereo partly drawn) [Scopolamine Butylbromide],NHEJ repair efficiency (log10),[1],-0.172
same,HR repair efficiency (log10),[2],0.0357
COC[C@]12CN(C)C3[C@@H]4[C@H](OC)[C@H]1[C@@]3([C@@H](OC)C[C@H]2O)[C@@H]1C[C@@]2(O)[C@H](OC(=O)c3ccccc3)[C@@H]1[C@]4(O)[C@@H](O)[C@@H]2OC [Benzoylmesaconine],NHEJ repair efficiency (log10),[1],-0.0412
same,HR repair efficiency (log10),[2],-0.144
C=CCSSCC=C [Garlicin],NHEJ repair efficiency (log10),[1],-0.0895
same,HR repair efficiency (log10),[2],-0.0428
C=C[C@@H](O)C#CC#C[C@@H](O)/C=C\CCCCCCC [Falcarindiol],NHEJ repair efficiency (log10),[1],-0.109
same,HR repair efficiency (log10),[2],-0.13
COc1cc(C(=O)OC2C3C=COC(OC4OC(CO)C(O)C(O)C4O)C3C3(CO)OC23)ccc1O (stereo not drawn) [Amphicoside Ii],NHEJ repair efficiency (log10),[1],0.0243
same,HR repair efficiency (log10),[2],-0.0261
COC(=O)C1=CCCN(C)C1 [Arecoline Hydrobromide],NHEJ repair efficiency (log10),[1],0.0326
same,HR repair efficiency (log10),[2],0.0648
O=C1C=CC[C@@H]2[C@H]3CCCN4CCC[C@@H](CN12)[C@@H]34 [Sophocarpine],NHEJ repair efficiency (log10),[1],-0.0254
same,HR repair efficiency (log10),[2],0.165
CCN1C[C@@]2(COC)[C@H]3[C@@H](OC)[C@H]4C1[C@]3([C@@H](OC)C[C@H]2OC(C)=O)[C@@H]1C[C@@]2(O)[C@H](OC(=O)c3ccccc3)[C@@H]1[C@]4(OC(C)=O)[C@@H](O)[C@@H]2OC [Acetylaconitine],NHEJ repair efficiency (log10),[1],-0.0797
same,HR repair efficiency (log10),[2],-0.0667
C=C[C@H]1CN2CC[C@]3(C(=O)Nc4ccccc43)[C@@H]2C[C@@H]1/C(=C\OC)C(=O)OC [Corynoxeine],NHEJ repair efficiency (log10),[1],-0.123
same,HR repair efficiency (log10),[2],-0.139
N#CCc1ccc2c(c1)OCO2 [Homopiperonylonitrile],NHEJ repair efficiency (log10),[1],0.103
same,HR repair efficiency (log10),[2],0.127
CC1=C2C[C@H]3[C@@H](CC(=O)[C@H]4C[C@@H](O)CC[C@@]43C)[C@@H]2CC[C@]12O[C@@H]1C[C@H](C)CN[C@H]1[C@H]2C [Peimisine],NHEJ repair efficiency (log10),[1],-0.0359
same,HR repair efficiency (log10),[2],-0.00991
O=C(/C=C/c1ccccc1)OC[C@H]1O[C@@H](O[C@@H]2OC=C[C@H]3[C@H](O)[C@@H]4O[C@]4(CO)[C@@H]23)[C@H](O)[C@@H](O)[C@@H]1O [Picroside I],NHEJ repair efficiency (log10),[1],-0.0564
same,HR repair efficiency (log10),[2],-0.0261
O=C(O)[C@@H]1[C@H](C(=O)O)[C@H]2CC[C@@H]1O2 [Endothall Disodium Salt],NHEJ repair efficiency (log10),[1],0.13
same,HR repair efficiency (log10),[2],0.143
COC[C@]12CN(C)[C@@H]3[C@@H]4[C@H](OC)[C@H]1[C@@]3([C@@H](OC)C[C@H]2O)[C@@H]1C[C@@]2(O)[C@H](OC(=O)c3ccccc3)[C@@H]1[C@]4(OC(C)=O)[C@@H](O)[C@@H]2OC [Mesaconitine],NHEJ repair efficiency (log10),[1],-0.0215
same,HR repair efficiency (log10),[2],0.0192
CCN1C[C@]2(COC)[C@H](O)C[C@H](OC)[C@@]34[C@@H]5C[C@@]6(O)[C@H](OC(=O)c7ccccc7)[C@@H]5[C@@](OC(C)=O)([C@@H]([C@H](OC)[C@H]23)[C@@H]14)[C@@H](O)[C@@H]6OC [Aconitine],NHEJ repair efficiency (log10),[1],-0.148
same,HR repair efficiency (log10),[2],0.0783
CCN1C[C@]2(COC)[C@H](O)C[C@H](OC)[C@]34C1[C@H]([C@H](OC)[C@H]23)[C@@]1(OC(C)=O)C[C@H](OC)[C@@]2(O)C[C@@H]4[C@@H]1[C@H]2OC(=O)c1ccc(OC)cc1 [Yunaconitine],NHEJ repair efficiency (log10),[1],-0.0536
same,HR repair efficiency (log10),[2],-0.204
O=C1C=CC(=O)c2c(O)cccc21 [Juglone],NHEJ repair efficiency (log10),[1],0.0328
same,HR repair efficiency (log10),[2],-0.281
O=c1cccc2n1C[C@@H]1CNC[C@H]2C1 [Cytisine],NHEJ repair efficiency (log10),[1],0.00702
same,HR repair efficiency (log10),[2],0.264
CCN1C[C@]2(COC)CC[C@H](OC)[C@]34C1[C@H](C[C@H]23)[C@@]1(O)C[C@H](OC)[C@H]2C[C@@H]4[C@@H]1[C@H]2O [Talatisamine],NHEJ repair efficiency (log10),[1],0.0604
same,HR repair efficiency (log10),[2],0.0585
C=C[C@H]1[C@H](O[C@@H]2O[C@H](CO)[C@@H](O)[C@H](O)[C@H]2O)OC=C2C(=O)OCC[C@H]21 [Sweroside],NHEJ repair efficiency (log10),[1],0.0688
same,HR repair efficiency (log10),[2],0.0254
O=C/C=C/c1ccccc1 [Cinnamaldehyde],NHEJ repair efficiency (log10),[1],0.0683
same,HR repair efficiency (log10),[2],-0.0835
COc1cc2c3c(c1OC)-c1ccccc1C[C@H]3N(C)CC2 [Nuciferine],NHEJ repair efficiency (log10),[1],0.114
same,HR repair efficiency (log10),[2],0.137
N#C[C@H](O[C@@H]1O[C@H](CO[C@@H]2O[C@H](CO)[C@@H](O)[C@H](O)[C@H]2O)[C@@H](O)[C@H](O)[C@H]1O)c1ccccc1 [Amygdalin],NHEJ repair efficiency (log10),[1],-0.0091
same,HR repair efficiency (log10),[2],0.107
COC1=C[C@@H]2[C@@H]3Cc4ccc(OC)c(O)c4[C@]2(CCN3C)CC1=O [Sinomenine],NHEJ repair efficiency (log10),[1],0.154
same,HR repair efficiency (log10),[2],0.274
CCC(C)C(=O)O[C@@H]1[C@@H](OC(C)=O)[C@]2(C)[C@H](C(C)=O)CC[C@@]23O[C@]32CC[C@H]3C[C@@H](O[C@H]4C[C@@H](OC)[C@H](O[C@@H]5O[C@H](C)[C@@H](O)[C@@H](OC)[C@H]5O)[C@@H](C)O4)CC[C@]3(C)[C@@H]12 (stereo partly drawn) [Tenacissoside H],NHEJ repair efficiency (log10),[1],-0.0163
same,HR repair efficiency (log10),[2],0.0233
CCN1CC2(COC)CCC(O)C34C5CC6C(OC)CC(O)(C5C6O)C(C(OC)C23)C14 (stereo not drawn) [Bullatine B],NHEJ repair efficiency (log10),[1],-0.0469
same,HR repair efficiency (log10),[2],0.0659
CC[C@H]1CN2CC[C@@]3(C(=O)Nc4ccccc43)[C@@H]2C[C@@H]1/C(=C\OC)C(=O)OC [Isorhynchophylline],NHEJ repair efficiency (log10),[1],-0.108
same,HR repair efficiency (log10),[2],-0.0739
COC[C@@]12CC[C@H](OC)[C@]34C(C([C@H](OC)[C@H]13)[C@]1(OC(C)=O)[C@H]3[C@@H](OC(=O)c5ccccc5)[C@](O)(C[C@H]34)[C@@H](OC)[C@@H]1O)N(C)C2 [Hypaconitine],NHEJ repair efficiency (log10),[1],0.0511
same,HR repair efficiency (log10),[2],0.0965
Oc1cc(O)cc(/C=C/c2ccc(O)cc2O)c1 [Oxy-Resveratrol],NHEJ repair efficiency (log10),[1],0.00144
same,HR repair efficiency (log10),[2],-0.164
CCN1C[C@]2(OC(=O)c3ccccc3NC(C)=O)CC[C@H](OC)[C@@]34[C@@H]2C[C@@H]([C@@H]13)[C@@]1(O)C[C@H](OC)[C@H]2C[C@@H]4[C@]1(O)[C@H]2OC [Lappaconitine],NHEJ repair efficiency (log10),[1],0.147
same,HR repair efficiency (log10),[2],0.0273
O=c1ccc2cc3ccoc3c(O)c2o1 [Xanthotoxol],NHEJ repair efficiency (log10),[1],0.0631
same,HR repair efficiency (log10),[2],-0.0752
CC(=O)[C@]1(O)CC[C@@]2(O)[C@]1(C)[C@H](OC(=O)/C=C(\C)C(C)C)C[C@@H]1[C@@]3(C)CC[C@H](O)CC3=CC[C@]12O [Caudatin],NHEJ repair efficiency (log10),[1],-0.0815
same,HR repair efficiency (log10),[2],-0.0376
C=C[C@@H]1C2=CCOC(=O)C2=CO[C@H]1O[C@@H]1O[C@H](CO)[C@@H](O)[C@H](O)[C@H]1O [Gentiopicrin],NHEJ repair efficiency (log10),[1],-0.0046
same,HR repair efficiency (log10),[2],0.0966
c1c2c(cc3c1OCO3)-c1cc3ccc4c(c3c[n+]1CC2)OCO4 [Coptisine Chloride],NHEJ repair efficiency (log10),[1],-0.16
same,HR repair efficiency (log10),[2],0.0577
CN(C)Cc1c[nH]c2ccccc12 [Gramine],NHEJ repair efficiency (log10),[1],0.014
same,HR repair efficiency (log10),[2],-0.0905
COC(=O)C1=CCCN(C)C1 [Arecoline],NHEJ repair efficiency (log10),[1],0.0763
same,HR repair efficiency (log10),[2],0.183
CC(C)=CCCC(C)(O)C1CCC2(C)C1C(O)CC1C3(C)CCC(O)C(C)(C)C3C(OC3OC(CO)C(O)C(O)C3O)CC12C (stereo not drawn) [R-Ginsenoside Rh1],NHEJ repair efficiency (log10),[1],-0.0562
same,HR repair efficiency (log10),[2],0.0565
CCN1C[C@]2(COC)[C@H](O)C[C@H](OC)[C@]34C1[C@H]([C@H](OC)[C@H]23)[C@@]1(OC(C)=O)C[C@H](OC)[C@@]2(O)C[C@@H]4[C@@H]1[C@H]2OC(=O)c1ccccc1 [Indaconitine],NHEJ repair efficiency (log10),[1],0.0186
same,HR repair efficiency (log10),[2],0.112
c1cc2c(cc1[C@H]1OC[C@H]3[C@@H]1CO[C@@H]3c1ccc3c(c1)OCO3)OCO2 [Sesamin],NHEJ repair efficiency (log10),[1],0.0857
same,HR repair efficiency (log10),[2],0.185
CC(C)=CCOc1c2occc2cc2ccc(=O)oc12 [Imperatorin],NHEJ repair efficiency (log10),[1],0.0993 ± 0.22
same,HR repair efficiency (log10),[2],0.135 ± 0.28
CN1[C@@H]2C[C@@H](OC(=O)[C@H](CO)c3ccccc3)C[C@H]1[C@@H]1O[C@@H]12 [Scopolamine Hydrobromide],NHEJ repair efficiency (log10),[1],0.039
same,HR repair efficiency (log10),[2],-0.0275
COc1c(C)c(O)cc2[o+]c(-c3ccccc3)ccc12.[O-][Cl+3]([O-])([O-])[O-] [Dracorhodin perochlorate],NHEJ repair efficiency (log10),[1],0.134
same,HR repair efficiency (log10),[2],0.0436
COc1cc2occc2c2oc(=O)ccc12 [Isobergapten],NHEJ repair efficiency (log10),[1],-0.0955
same,HR repair efficiency (log10),[2],-0.063
COc1cc2c(cc1OC)[C@@]13CCN4CC5=CCO[C@H]6CC(=O)N2[C@H]1[C@H]6[C@H]5C[C@H]43 [Brucine],NHEJ repair efficiency (log10),[1],-0.228
same,HR repair efficiency (log10),[2],-0.24
CN[C@@H](Cc1c[nH]c2ccccc12)C(=O)O [Abrine],NHEJ repair efficiency (log10),[1],-0.159
same,HR repair efficiency (log10),[2],-0.21
C[C@H]1CCC2N(C1)C[C@H]1C3CC4[C@@H](CC(=O)C5C[C@@H](O)CC[C@@]54C)C3CCC1[C@]2(C)O (stereo partly drawn) [Peiminine],NHEJ repair efficiency (log10),[1],-0.0507
same,HR repair efficiency (log10),[2],0.0963
C[C@H]1CC[C@@H]2N(C1)C[C@H]1[C@@H]3C[C@H]4[C@@H](C[C@H](O)[C@H]5C[C@@H](O)CC[C@@]54C)[C@@H]3CC[C@@H]1[C@]2(C)O [Peimine],NHEJ repair efficiency (log10),[1],-0.07
same,HR repair efficiency (log10),[2],-0.0412
C=C1[C@H]2C[C@@]3([C@@H]1O)[C@@H](CC2=O)[C@]12[C@@H]4C[C@H]3[C@H]1N(CC)C[C@]4(C)CC[C@@H]2O [Songorine],NHEJ repair efficiency (log10),[1],-0.0383
same,HR repair efficiency (log10),[2],0.115
CCC1=C[C@H]2CN3CCc4c([nH]c5ccccc45)[C@](C(=O)OC)(C2)[C@H]13 [Catharanthine],NHEJ repair efficiency (log10),[1],0.00477
same,HR repair efficiency (log10),[2],0.0298
COc1cccc2c1cc([N+](=O)[O-])c1c(C(=O)O)cc3c(c12)OCO3 [Aristolochic acid A],NHEJ repair efficiency (log10),[1],0.203
same,HR repair efficiency (log10),[2],0.0578
CC1(C)[C@H]2O[C@H]2[C@H]2[C@](C)(O)[C@@H]3CCC4[C@H](O)[C@@]3(C[C@@H](O)[C@@]21O)C[C@@]4(C)O [Rhodojaponin Iii],NHEJ repair efficiency (log10),[1],0.0171
same,HR repair efficiency (log10),[2],0.0481
